# Source: the supplement of paper PMC6555819
# Key:
# Assay in all cases: PBM binding z-score (relative to random genomic background probes); higher = stronger binding; sequences stand for … in GC…GCGATTGACAGCGTAGAATGAAGG
# [1] = test system: PPARg:RXRa DBDmut IVT, anti-RXR (DBD mutation: RXRa K156A/R161A, NR concentration 270 nM, RXRa partner concentration 90 nM)
# Summary of the method: (§1)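 Binding z-scores were set against random background probes. The data came from custom Agilent 4×180K protein-binding microarrays carrying double-stranded probes with 34-nt variable regions, incubated 1 h with ligand-free nuclear receptor dimers. Partner-specific antibodies detected binding, and scanned fluorescence was regression-normalized.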
# [2] = test system: PPARg:RXRa IVT, anti-PPARg (NR concentration 270 nM, RXRa partner concentration 90 nM)
# Summary of the method: as §1
# [3] = test system: PPARg DBDmut:RXRa IVT, anti-PPARg (DBD mutation: PPARg1 K132A/R137A, NR concentration 270 nM, RXRa partner concentration 90 nM)
# Summary of the method: as §1
# [4] = test system: PPARg DBDmut IVT, anti-PPARg (DBD mutation: PPARg1 K132A/R137A, NR concentration 270 nM)
# Summary of the method: as §1
# [5] = test system: PPARg homodimer (NR concentration 180 nM)
# Summary of the method: as §1
# [6] = test system: PXR:RXRa (NR concentration 270 nM, RXRa partner concentration 90 nM)
# Summary of the method: as §1
# [7] = test system: PXR homodimer (NR concentration 270 nM)
# Summary of the method: as §1
# [8] = test system: RARa:RXR (NR concentration 270 nM, RXRa partner concentration 90 nM)
# Summary of the method: as §1
# [9] = test system: RARa homodimer (NR concentration 270 nM)
# Summary of the method: as §1
# [10] = test system: RARb:RXRa (NR concentration 270 nM, RXRa partner concentration 90 nM)
# Summary of the method: as §1
# [11] = test system: RARb homodimer (NR concentration 270 nM)
# Summary of the method: as §1
# [12] = test system: RARg:RXRa (NR concentration 270 nM, RXRa partner concentration 90 nM)
# Summary of the method: as §1
# [13] = test system: RARg homodimer (NR concentration 270 nM)
# Summary of the method: as §1
# [14] = test system: RXRa DBDmut IVT, anti-RXR (DBD mutation: RXRa K156A/R161A, NR concentration 90 nM)
# Summary of the method: as §1
# [15] = test system: RXRa homodimer (NR concentration 180 nM)
# Summary of the method: as §1
# [16] = test system: THRa:RXRa (NR concentration 90 nM, RXRa partner concentration 90 nM)
# Summary of the method: as §1
# [17] = test system: THRa homodimer (NR concentration 90 nM)
# Summary of the method: as §1
# [18] = test system: VDR homodimer (NR concentration 270 nM)
# Summary of the method: as §1
Sequence,PBM binding z-score [1],PBM binding z-score [2],PBM binding z-score [3],PBM binding z-score [4],PBM binding z-score [5],PBM binding z-score [6],PBM binding z-score [7],PBM binding z-score [8],PBM binding z-score [9],PBM binding z-score [10],PBM binding z-score [11],PBM binding z-score [12],PBM binding z-score [13],PBM binding z-score [14],PBM binding z-score [15],PBM binding z-score [16],PBM binding z-score [17],PBM binding z-score [18]
AGAACGAGGGCACGCTGATTTGATAGCAGAGTAG,4.06,4.09,0.567,-0.124,0.292,0.514,-0.166,1,-0.142,2.67,1.14,1.65,1.92,1.63,1.38,1.65,-0.138,0.667
TAGCCTAGGTCATTCAGGGGCCAGTAGAGAAAGC,1.64,2.66,-0.415,-0.024,1.83,2.21,-0.162,3.33,0.0247,3.88,3.21,6.31,4.35,1.84,2.97,3.63,0.688,1.53
AGAACGAGGGCTATGAGTTGATAGCACGGGTGGC,0.434,-0.14,-0.172,-1.35,-0.607,-0.351,0.0434,-0.584,0.201,-0.0296,-0.36,-0.0451,-0.0854,-0.264,0.416,-0.476,-0.913,-0.036
ATCTCTAGGTAACCAAGTTCAGTAAATGCCGAAC,3.43,2.97,1.54,2.29,1.32,2.05,1.79,1.07,0.775,1.2,1.71,0.886,0.809,1.13,0.802,1.67,1.07,2.48
GGAACGAGGGCAAGTTGATGGCAGAGTTTGATGG,3.55,2.56,-0.155,-0.96,0.499,0.948,0.748,0.523,-0.279,2.47,1.59,1.66,1.92,2.1,1.05,1.34,0.188,1.5
AAAACGAGGGCACGCTGAGTTGATAGCAGAGTAG,5.62,5.01,-0.17,0.145,0.283,1.5,0.139,0.828,-0.23,2.65,1.08,2.13,2.34,2.08,1.62,1.94,0.0518,2.26
CGAACTAGGTCATAGACAGGACAGTGAATAGTAA,7.81,8.39,2.54,1.39,1.46,1.43,0.213,2.07,0.165,3.55,2.43,4.2,4.11,1.6,3.32,2.62,0.586,0.676
AGAATGAGGTTACCAAAAATCAGGGAAACGCTTG,4.5,3.48,1.31,0.817,0.553,1.04,-0.0178,1.76,0.389,2.08,0.769,1.84,1.53,1.07,2.47,2.57,1.03,0.541
